The source of these data is ChEMBL document CHEMBL4513216, “Probing the Open Global Health Chemical Diversity Library for Multistage-Active Starting Points for Next-Generation Antimalarials” (ACS Infect Dis, 2020).

Among all 65,000 compounds or so, about 2,100 (3.2%) showed an effect of 50% or more. The median lay at about -52%. This is one part of a sample in which strong results are shown more often than they occur.

The experiment has as its system Plasmodium falciparum. The experiment in a line: Screen against P. falciparum Asexual Blood Stage (ABS), at 5uM. Format: functional, Dd2. As to conditions: tested at 5 uM.
As to `Cc1cc(CN2CCN(C(=O)Cc3ccccc3F)CC2)on1`, the INHIBITION is on record as -206%.

On to `CC1CN(C)CCN1C(=O)Cc1cc(Cl)c2c(c1)OCCO2` (stereo unspecified), for which the INHIBITION is -23.7%. As for `OCCN1CCC(F)(F)C2(CCN(c3cccnc3)C2)C1` (stereo unspecified), the INHIBITION is recorded as -46.2%. In the case of `c1ccc(CN2CCCC3(CCN(CC4CCCO4)CC3)C2)nc1` (stereo unspecified), the INHIBITION amounted to 15.1%. As for `NC1(c2nc(-c3ccccc3)cc(=O)[nH]2)CCCCC1`, the INHIBITION came to -0.415%. Turning to `CC(NCCc1nccn1Cc1ccccc1)c1ccsc1` (stereo unspecified), the INHIBITION is 83.5%. The result for `COCCN1CC[C@@H]2CN(Cc3cccnc3OC)C[C@@H]2C1` reads -68%; that for `CN1CCCC(c2cncc(C(=O)NCc3ccccc3Cl)n2)C1` (stereo unspecified), 72.4%; that for `Cc1n[nH]c2c1C(c1cc(F)cc(F)c1)SCC(=O)N2` (stereo unspecified), -23.5%. The result for `CC(Cc1cccc(Cl)c1)NC(=O)Nc1cnn(CC(N)=O)c1` (stereo unspecified) reads -5.01%. Consider `CNc1cc(C2CCCNC2)nc(C)n1` (stereo unspecified), for which the INHIBITION is recorded as -80.8%. The result for `O=C(C1CCOCC1)N1CCC2(CCNCC2)C1` reads -36.9%; that for `CC[C@H]1CN2CC[C@H]1C[C@@H]2CNC(=O)Nc1ccccc1`, -65.9%; that for `CCOc1ccc(CNCCCn2ccnc2)cc1Br`, 80.1%. The result for `C[C@@H]1CN2C[C@H](O)CC2CN1Cc1ccncc1` (stereo partly specified) reads -64.4%; that for `CO[C@H]1CN(C(C)C)C[C@@H]1NC(=O)Nc1ccc(C(F)(F)F)cc1`, 71.5%; that for `O=C1CC2(CCN(Cc3cccnc3)C2)CN1c1cncnc1` (stereo unspecified), -101%. `FC(F)(F)c1ccc2nc([C@H]3CCN(C4CCCCC4)C3)[nH]c2c1`: the INHIBITION turned out to be 83.6%. Consider `CC[C@H]1CN2CC[C@H]1C[C@@H]2CNC(=O)Nc1cccc(C#N)c1`, for which the INHIBITION is -82.6%. The result for `CN1[C@@H]2CC[C@H]1CN(C(=O)c1ccc(-c3ccccc3)[nH]1)CC2` reads 79.7%; that for `Cc1nc(NCc2ccco2)nc2c1COCC21CCNC1` (stereo unspecified), 21.7%. With `CCN(CC)C(=O)c1ccc(NC(=O)CNc2ccc(F)cc2Cl)cc1` the figure was -91.8%; with `c1cncc(O[C@H]2CC[C@H]3[C@H]2OCCN3C2CCC2)c1`, -27.2%; with `CN1CCN(Cc2ccsc2)Cc2cccnc21`, -81%. The result for `CCN1CCOCC2(C1)CN(C(=O)c1c(C)noc1C)CCO2` (stereo unspecified) reads -31%; that for `CNC(=O)CN1CC[C@H]2CN(C(=O)c3ccc(C)nc3)C[C@H]2C1`, -17.9%; that for `Cc1cc(-c2cc(S(=O)(=O)N3C[C@H](C4CC4)[C@@H](N)C3)c(C)s2)on1`, 71.2%. With `CCc1ccccc1OCCNCCc1c[nH]cn1`, the INHIBITION was 71.2%.

With `CCN1CCC2(CC1)C(=O)Nc1ccc(C(=O)NC)cc12`, the INHIBITION is -38.9%.

Regarding `CC(C)N1CCC2(CC1)NC(=O)c1cc(Br)ccc1-n1nnnc12`, the INHIBITION is reported as -84.6%. Turning to `O=C(NCc1cccnc1)Nc1cc(C(F)(F)F)c[nH]c1=O`, the INHIBITION came to 79%. The result for `c1ccc(N2CC[C@@H]3CN(Cc4ccncc4)CCO[C@@H]3C2)cc1` reads -57.3%; that for `CN(C)C(=O)CN1CC[C@H]2[C@H]1CCN2c1ncccn1`, -109%. In the case of `CN1CCc2c(C#N)c(NCCc3ccccc3)n3cnnc3c2C1`, the INHIBITION came out at 70.9%.

Consider `CC(Cc1ccccc1Br)NC(=O)CCS(C)(=O)=O` (stereo unspecified), for which the INHIBITION is listed as -38.5%. The result for `Fc1ccc(Cc2cnc(C3CCCN3)cn2)cc1` (stereo unspecified) reads 45.6%; that for `O=C(NCCN1CCCCC1)C(c1ccccc1)N1CCCC1` (stereo unspecified), 80%; that for `N#Cc1ccc(CNCC2(c3ccccc3)CCOCC2)cc1`, 83%.

For the compound `CC(C)(C)c1nc(CN(Cc2cccnc2)C2CN3CCC2CC3)no1` (stereo unspecified), the INHIBITION is reported as -29.7%. Take `Fc1cnc(N2CCCC3(CCN(Cc4nccs4)C3)C2)nc1` (stereo unspecified): the INHIBITION turned out to be 25.5%.

With `Cc1nc(-c2cc(Cl)cc3c2OC(CN)C3)c[nH]1` (stereo unspecified), the INHIBITION is listed as 94.4%. Consider `CC(C)CCC(=O)N1CCC2(CC1)OCCO2`, for which the INHIBITION is reported as -8.85%.

For `CNCC[C@H]1CC(C)(C)Oc2ccc(OCC3CC3)cc21`, the INHIBITION is reported as 76.1%. The result for `CC(=O)C1(c2ccccc2)CCN(C(=O)CC2CNCCO2)CC1` (stereo unspecified) reads -44.7%; that for `c1cncc(COC[C@H]2CC[C@H]3[C@H](CCN3Cc3cccs3)O2)c1`, -174%. With `CCc1cccc2c(CC(=O)N(C)CCN(C)C)c(C)[nH]c12`, the INHIBITION is reported as 18.4%. As to `c1ccc(CO[C@H]2CC[C@H]3[C@H]2OCCN3Cc2nccs2)nc1`, the INHIBITION is on record as -8.49%. The result for `Cc1cc(C(C)NCCN2CCC(N(C)C)CC2)c(C)s1` (stereo unspecified) reads 81.6%; that for `c1ccc(C2CCN(c3ncnc4c3CCNC4)CC2)cc1`, 74.4%; that for `COCCc1ncc(CN2CCCC(C(=O)c3ccccc3)C2)cn1` (stereo unspecified), -145%. For the compound `CC(Cc1c(F)cccc1F)NC(=O)CN(CC(N)=O)C(C)C` (stereo unspecified), the INHIBITION is listed as -23.8%. The result for `CN1C(=O)C2(CCN(Cc3cccnc3)CC2)c2cccc(F)c21` reads -61.4%; that for `O=C(O)[C@@H]1CN(CC(=O)N2CCCCCC2)C[C@H]1c1ccc(F)cc1`, -66.2%; that for `Cc1csc(C2(NCC(O)COC(C)C)CCCC2)n1` (stereo unspecified), -14.1%. With `CN1CCCC1CCn1ccnc1-c1nc2ccccc2[nH]1` (stereo unspecified), the INHIBITION was 72.2%. Consider `CC(C)c1cc(CN2CCN(c3cccnc3)CC2)n(C)n1`, for which the INHIBITION is -52.7%. With `COCCC1(CNC(=O)Nc2ccnc(C)c2)CCCC1` the figure was 72.6%; with `c1cnnc(N2CCCC2CNc2ncnc3sccc23)c1` (stereo unspecified), 82%; with `Fc1cccnc1O[C@H]1CN(Cc2ccoc2)[C@@H]2CCCO[C@H]12`, -26.7%. Take `COCc1cn(C[C@H]2CC3CCN2C[C@@H]3C(=O)Nc2ccccc2)nn1` (stereo partly specified): the INHIBITION was -106%. With `Cc1cc(Cc2ccccc2C)cc(C2CCCNC2)n1` (stereo unspecified) the figure was 78.9%; with `c1c[nH]c2nc(C3CCNCC3)nc-2c1`, -162%. `Cc1ccc(F)cc1CC(=O)N(CCN1CCOCC1)Cc1ccco1`: the INHIBITION is listed as -12.9%. As to `CN(C)C[C@@H]1CN(C2CCN(c3ccc(Cl)cc3)CC2)C[C@@H]1CO`, the INHIBITION stood at 88.5%. For the compound `Cc1ccc2c(c1)C(NC1CC1)CC21CCNCC1` (stereo unspecified), the INHIBITION is 83.2%.

As to `C[C@@H]1CN(C2CCN(c3ccccc3F)CC2)CC[C@]1(C)O`, the INHIBITION is on record as 87.7%.

Regarding `CN1CCc2c(C#N)c(NCCCO)n3cnnc3c2C1`, the INHIBITION is reported as -82.4%.

For `CCc1cc(N2CCNCC2)n2nc(C)c(C)c2n1`, the INHIBITION is -115%. Regarding `NC(=O)c1ccc(N2CCCCC2)c(NC(=O)c2ccc(Br)cc2)c1`, the INHIBITION was 71.3%. Consider `COc1ccccc1C1SCC(=O)Nc2n[nH]cc21` (stereo unspecified), for which the INHIBITION was -117%. In the case of `CC(C)N(C)Cc1cncc2c1CCN(CC1CC1)C2`, the INHIBITION is given as -87.9%. On to `Cc1cccc(CN2CC3C[C@]3(NC(=O)c3ccco3)C2)n1` (stereo partly specified), for which the INHIBITION is on record as -83.2%. `Clc1ccc(C2(CNC3=NCCN3)CC2)cc1`: the INHIBITION is on record as 83.2%. The result for `COc1ccc2[nH]c(CNc3cc(C4CCNCC4)nc(C)n3)cc2c1` reads 84.1%; that for `O=S1(=O)NCC2(CCNCC2)COc2ccccc21`, -55.2%; that for `O=C1NCc2ccccc2CC12CCN(Cc1ccncc1Cl)C2` (stereo unspecified), -32%.

For the compound `O[C@@]1(c2ccccn2)CC[C@H]2CN(Cc3ccccn3)C[C@H]21`, the INHIBITION was -89.9%. Take `CN(C)[C@@H]1CCN(c2ncccn2)[C@H]1Cc1ccccc1`: the INHIBITION was determined as 78.1%.

As for `Cc1cc(C(=O)N2CC[C@@H](N(C)C)[C@@H]2Cc2ccccc2)no1`, the INHIBITION was 74.4%.

As to `O=S1(=O)N(c2ccccc2)C[C@@H](O)[C@]12CCNC2`, the INHIBITION is listed as -3.43%. Take `Cc1ccccc1CC(=O)N1C[C@@H](O)[C@H](N2CCOCC2)C1`: the INHIBITION was -16.5%.

With `CN(Cc1nc(C2CC2)no1)C(=O)CN1CC(c2ccccc2)CC1=O` (stereo unspecified), the INHIBITION is -52.4%. As to `Cc1cccnc1CN1CC[C@H](Oc2cccc(F)c2)[C@@](C)(O)C1`, the INHIBITION is recorded as 75%. The result for `COCCO[C@@H]1C[C@H]2CN(C(=O)c3cccnc3)CCN2C1` reads -84.1%; that for `CC(C)N1[C@H](Cn2cncn2)C[C@@H]2CNCC[C@@H]21`, -34.9%. With `CC(C)CN1CCC2(CC1)C(=O)Nc1ccc(C(=O)NC(C)C)cc12` the figure was -39.5%; with `Cc1cccc(OCC(=O)N2CCN(C3CCOC3=O)CC2)c1C` (stereo unspecified), -13.7%. For `Cc1cc(CN2C[C@@H]3CCCO[C@@H]3[C@H](NS(C)(=O)=O)C2)no1`, the INHIBITION amounted to -28.3%.

As to `NC(=O)CN1CCCN(C(=O)Cc2ccc(F)cc2)CC1`, the INHIBITION was -158%. On to `Cc1c(Cl)c(C(=O)N2CC(c3cccnc3)C2)nn1C`, for which the INHIBITION is given as -53.6%. Take `c1cnc2c(c1)CN(C1CCOC1)CCN2CC1CC1` (stereo unspecified): the INHIBITION is given as -73.8%. The result for `CC(C(=O)N1CCCC1)N1CCCN(C(=O)Oc2ccccc2)CC1` (stereo unspecified) reads -54.8%; that for `Cc1cc(NC(=O)NC2CCN(C(C)C)CC2)c2ncccc2c1`, 79.7%; that for `CCS(=O)(=O)NC[C@]12COC[C@H]1CN(Cc1ccccn1)C2`, -30.3%. With `Cc1ccc2c(c1)C(N(C)C)CC21CCN(CCO)CC1` (stereo unspecified) the figure was 74.8%; with `CN(C)c1ncc2c(n1)C1(CCN(Cc3cccnc3)C1)COC2` (stereo unspecified), -4.75%; with `CNS(=O)(=O)c1cccc(C(C)NCc2ccccc2OC)c1` (stereo unspecified), 86.6%. With `CN1[C@H](Cn2cccn2)C[C@@H]2CN(Cc3cccs3)CC[C@@H]21` the figure was 75.8%. Turning to `CC(C)CN1CCCC2(CCN(c3ccccn3)C2)C1` (stereo unspecified), the INHIBITION was 71.2%. Turning to `CCCn1ncc(CN2CCCC(C(=O)c3ccc(Cl)cc3C)C2)c1C` (stereo unspecified), the INHIBITION is reported as 78.4%.

Turning to `CC(C)C(CNCc1cccc2c1OCO2)N1CCOCC1` (stereo unspecified), the INHIBITION worked out at 76%.
